In this assay the target is T1, Tyrosyl-tRNA synthetase, putative (Trypanosoma cruzi (strain CL Brener)) (UniProt Q4DSP6).
T1 sequence (whole entry): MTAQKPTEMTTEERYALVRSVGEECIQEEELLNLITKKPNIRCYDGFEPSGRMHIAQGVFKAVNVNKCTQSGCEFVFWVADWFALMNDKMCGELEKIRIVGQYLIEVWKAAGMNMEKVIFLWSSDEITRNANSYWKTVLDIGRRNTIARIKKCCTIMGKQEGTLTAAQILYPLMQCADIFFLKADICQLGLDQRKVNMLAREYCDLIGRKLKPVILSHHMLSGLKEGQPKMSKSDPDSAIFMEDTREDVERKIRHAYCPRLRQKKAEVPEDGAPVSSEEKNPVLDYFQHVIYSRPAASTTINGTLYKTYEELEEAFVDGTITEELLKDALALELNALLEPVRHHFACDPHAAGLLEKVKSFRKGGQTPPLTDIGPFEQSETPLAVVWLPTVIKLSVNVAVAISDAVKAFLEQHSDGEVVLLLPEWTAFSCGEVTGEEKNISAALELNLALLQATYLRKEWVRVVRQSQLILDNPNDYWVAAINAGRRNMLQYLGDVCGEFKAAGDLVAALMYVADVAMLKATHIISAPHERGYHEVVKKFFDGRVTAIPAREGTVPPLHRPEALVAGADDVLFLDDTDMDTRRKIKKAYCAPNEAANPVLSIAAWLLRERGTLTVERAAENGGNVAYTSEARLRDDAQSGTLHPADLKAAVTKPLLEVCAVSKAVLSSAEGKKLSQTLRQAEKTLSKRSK
Kind of assay: Trypanosoma cruzi tyrosyl tRNA synthetase (TcYRS) SOP. The format is functional. Also on record: scale not given: direction of the effect not stated beside the values. The note with it: 30 µM.
Turning to `CCn1nc(C(=O)N2CCCC(n3cncn3)C2)ccc1=O` (stereo not given), the Percent Effect was 11.8%.

On to `CNc1nc(C)c(C(=O)N2CCCCC2CN2CCCCCC2)s1` (stereo not given), for which the Percent Effect turned out to be 19.2%. Next, `CCOCC(=O)N1C[C@@H](O)[C@H](N(C)Cc2ccc(OC)cc2)C1`: 9.09%. To `c1cnc(NCc2ncn3c2CN(Cc2cccnc2)CCC3)nc1` belongs 8.54%; to `O=C1CCSCC(C(=O)N2CCOCC2)N1` (stereo not given), 7.5%. Take `O=C(COCc1nc(-c2ccncc2)no1)N1CCCCCC1`: the Percent Effect was found to be 13.6%. Consider `CCc1csc(C2CCCN(C(=O)c3cnn(CC)c3)C2)n1` (stereo not given), for which the Percent Effect is -2.6%. On to `COc1ccc(CCC(=O)Nc2cccnc2N2CCCC2)cc1Br`, for which the Percent Effect stood at 6.17%. To `CC(=O)c1ccc(N2CCCC(CO)(CCOc3ccccc3)C2)nc1` (stereo not given) belongs 16.1%; to `c1cncc(C2COC3(CCN(CC4CC4)CC3)C2)c1` (stereo not given), 1.22%; to `Cc1ccc2c(n1)N(CCn1cccn1)CCN(C(=O)NC1CC1)C2`, 16.1%. As to `Cc1cnn(C2CCCN(C(=O)c3cnc4ccccc4n3)C2)c1` (stereo not given), the Percent Effect was 13.6%. `CCCc1cc(=O)n(CC(N)=O)c(-n2nc(C)cc2C)n1`: the Percent Effect is 11.5%.

For the compound `Cc1cc(C)n(C2CCCN(C(=O)c3cc(C4CC4)on3)C2)n1` (stereo not given), the Percent Effect came to 9.41%. Next, `Cc1ccc(Nc2nccc(C3CCCN(CC(=O)N(C)C)C3)n2)nc1` (stereo not given): 19.2%.

On to `CC(C)c1cccc(CSc2nnc(CN3CCCC3=O)o2)n1`, for which the Percent Effect is 1.24%.

Consider `N#Cc1ccc(OCCN2CCc3c(ncn3C3CC3)C2)cc1`, for which the Percent Effect came to 9.76%. Next, `O=C(NCc1nncn1-c1ccccc1)C1CC(=O)N(CC2CC2)C1` (stereo not given): 3.7%; `CCc1nccn1C1CCCN(C(=O)Cc2n[nH]c3ccccc23)C1` (stereo not given): 15.2%; `CN(Cc1ccsc1)C(=O)c1cccc(NS(C)(=O)=O)c1`: 24.4%.

The values are drawn from ChEMBL document CHEMBL3988442, “University of Dundee, Small-Polar-MMV Screening Library” (2021).
